Screening data: PubChem BioAssay, Broad Institute
A selection: hits, their analogues and other compounds. The true share with any hit is near 3.1%.
miR-122 sensor: miR-122 Renilla sensor signal increase in Huh7, primary screen, miR-122 inhibitor project, cell-based, single point, plate reader. Huh7 miR-122 Renilla luciferase sensor, 48 h; neutral wells = 0, positive control = 100. activation (reporter increase), % at 12.5 µM. 340,000 compounds, 0.3% hits. AID 602342, 2012;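 active = mean replicate activation score at least 90 and every replicate individually at or above 90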;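 note: higher luciferase means less miR-122 activity so hits act as miR-122 inhibitors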
EWS-Fli inh: EWS/Fli-driven NR0B1 reporter inhibitors, primary screen, A673 cells, NR0B1 luciferase, luminescence, MLPCN library; AID 651661, 2012; inhibition, % at 12.6 µM; 350,000 compounds, 0.67% hits; viability-normalised;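 active = mean inhibition of at least 50% after viability correction, with every replicate also passing that limit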;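 note: firefly luciferase signal divided by Alamar Blue viability fluorescence both relative to DMSO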
HIV Env fusion: inhibitors of HIV-1 Env-driven cell-cell fusion, primary screen, HeLa-JRFL effector, CEM21 target cells, luciferase; 360,000 compounds, 1.1% hits; inhibition, % at 12.3 µM; AID 651610, 2012;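 active = mean replicate inhibition score of at least 50 and every replicate individually at or above 50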;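 note: 0% = plate neutral controls and 100% = maraviroc near 300 nM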
PAX8 reporter: inhibitors of PAX8-driven TPO luciferase reporter, primary screen, RMG-I cells, single concentration | SteadyGlo, 24 h | inhibition, % at 12.6 µM | 360,000 compounds, 1.2% hits | AID 652154, 2013;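 active = mean replicate inhibition at least 60% with every replicate also reaching 60%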;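 note: luciferase light reporting Pax8 driven TPO promoter activity; plate controls were median of neutral control wells for no effect and mitoxantrone controls for full effect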
INS-1E GSIS act: GLuc luminescence reporter in INS-1E cells, primary screen for activators of glucose-dependent secretion of insulin. INS-1E GLuc reporter insulin secretion, 2-3 h. 370,000 compounds, 0.61% hits. activation, % at 16.6 µM;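 active = lowest replicate activation of at least 40%, so every replicate reaches that level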;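 note: 0% = median of neutral control wells and 100% = median of IBMX positive control wells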
C2C12 statin: suppressors of statin myotoxicity in C2C12 myotubes, primary screen, cell-based, single point, plate reader | C2C12 myotubes + simvastatin, ATP luminescence, 48 h; scaled: DMSO 0, geranylgeraniol control 100 | rescue of ATP level, % at 7.49 µM | 330,000 compounds, 0.78% hits | AID 602340, 2012;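 active = mean ATP rescue above about 67%, or every replicate alone reaching that limit, limit read from the data, passing the limit was not always enough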;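 note: myotubes were challenged with 10 µM simvastatin during compound exposure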
* hit, by the source's call; i = inactive; . = not tested or not shown; [ ] = another dose, or the depositor's remark.

SMILES | miR-122 sensor | EWS-Fli inh | HIV Env fusion | PAX8 reporter | INS-1E GSIS act | C2C12 statin
CCCCCCCCCC[n+]1cccc2c3ccccc3ccc21 | . | 40 | 59* | 81* | 97* | .
Nc1c(C(=O)N2CCOCC2)sc2nc3c(cc12)CCCC3 | -7 | 31 | 20 | 71* | 0 | -54
CCC(=O)N1CC(=O)N2[C@H](C1)[C@H](c1ccc(C#CC3CCCCC3)cc1)[C@@H]2CO | . | -5 | . | 29 | -22 | .
Cc1noc(C)c1NC(=O)N(C)C[C@@H]1Oc2c(NC(=O)c3ccncc3)cccc2C(=O)N([C@@H](C)CO)C[C@H]1C | 2[16.7 µM] | 3 | . | . | 4 | -2
Cc1noc(C)c1S(=O)(=O)N(C)C[C@H]1Oc2c(NC(=O)C3CCCCC3)cccc2C(=O)N([C@H](C)CO)C[C@H]1C | 4[16.7 µM] | -7 | . | . | -5 | 12
Cn1c(NC(=O)C[n+]2cc(-c3ccc(Cl)cc3)n3c2CCC3)cc(=O)n(C)c1=O | . | 2 | 4 | 18 | -11 | .
CN(C(=O)CSc1nc(-c2ccccc2)cn1N)C(c1ccccc1)c1ccccc1 | -2 | . | 36 | . | -17 | 78*
CO[C@H]1CC[C@H]2CCOc3ccc(C#N)cc3C(=O)N(C)C[C@@H](OC)[C@H](C)C(=O)N(C)C[C@H]1O2 | . | -2 | 12[16.7 µM] | -6 | 12 | -12
OCC[C@H]1C[C@@H](O)[C@H](O)[C@@]2(Cc3ccccc3O2)O1 | -8 | -1 | -147 | -29 | 15 | 118*
COc1ccccc1-c1cnc2c(Nc3cccc(OC(F)(F)C(F)F)c3)nccn12 | -4 | -22 | 7 | -31 | 79* | -5
CN(C)C(=O)C[C@@H]1C[C@H]2c3cc(NS(=O)(=O)c4ccc(F)cc4)ccc3O[C@H]2[C@H](CO)O1 | 3[16.7 µM] | 2 | 90*[16.7 µM] | 2 | -2 | -4
C[C@H]1CN([C@@H](C)CO)C(=O)c2cccc(NS(C)(=O)=O)c2O[C@@H]1CN(C)Cc1ccc(Cl)c(Cl)c1 | 14[16.7 µM] | . | 9[16.7 µM] | 1 | 2 | 18
COC(=O)c1cccc(CSc2nc3ccccc3[nH]2)c1 | -21 | 59* | 33 | -37 | -12 | .
CC(=O)N(C)C[C@H]1Oc2ncc(-c3ccc(C#N)cc3)cc2C(=O)N([C@H](C)CO)C[C@H]1C | -4[16.7 µM] | -6 | 8[16.7 µM] | . | 9 | -5
COc1ccc2c(c1)C(CC(C)=O)N(c1ccc(-c3cnc(OC)nc3)cc1)C(c1ccsc1)=C2 (stereo not drawn) | . | 15 | -96 | 12 | 4 | .
CCCN(C)C[C@H]1OCCCC[C@@H](C)Oc2ccc(NC(=O)c3ccccc3)cc2C(=O)N([C@H](C)CO)C[C@H]1C | 2[16.7 µM] | 5 | -83[16.7 µM] | 83* | -5 | 18
COc1ccc(-c2csc3ncnc(NCCN4CCOCC4)c23)cc1 | 11 | . | . | . | . | -6
COc1ccc(C(=O)NCc2cc(C)nc3ccccc23)cc1 | . | 53* | 20 | 37 | -2 | .
Cn1nc(C(C)(C)C)cc1C(=O)NCc1ccc(N2CCCC2=O)cc1 | -4 | . | 64* | . | -28 | -45
CN(C)C(=O)C[C@H]1C=C[C@@H](NC(=O)C2CC2)[C@H](CO)O1 | . | 2 | -6[16.7 µM] | . | 8 | -1
O=C(C[C@H]1C[C@@H]2c3cc(NS(=O)(=O)c4ccc(F)cc4)ccc3O[C@@H]2[C@@H](CO)O1)NCc1ccc(-c2ccccc2)cc1 | -7[16.7 µM] | 33 | 71*[16.7 µM] | 84* | -14 | 8
NC(c1csc(NC(=O)Nc2cccc(Cl)c2)n1)C1CCCCC1 (stereo not drawn) | -2 | 42 | -17 | 0 | -6 | -10
COc1ccc(NC(=O)Nc2ccc3c(c2)CC(=O)N([C@@H](C)CO)C[C@H](C)[C@@H](CN(C)Cc2ccc(Oc4ccccc4)cc2)O3)cc1 | -8[16.7 µM] | -9 | -8[16.7 µM] | 23 | -5 | -151
CC(C)c1nnc(NC(=O)c2nc(S(=O)(=O)Cc3ccccc3F)ncc2Cl)s1 | . | 61* | -108 | 0 | 25 | .
CCCN(C)C[C@@H]1Oc2cc(C#Cc3cccc(OC)c3)ccc2S(=O)(=O)N([C@@H](C)CO)C[C@@H]1C | -14[16.7 µM] | 8 | 8[16.7 µM] | -5 | 10 | 10
SMILES | miR-122 sensor | EWS-Fli inh | HIV Env fusion | PAX8 reporter | INS-1E GSIS act | C2C12 statin
CC(C)N(CCCNC(=O)c1ccc(CS(=O)(=O)c2c(Cl)cccc2Cl)o1)Cc1ccccc1 | -3 | 3 | 7 | 62* | -8 | -13
OC(c1cc(C(F)(F)F)nc2c(C(F)(F)F)cccc12)C1CCCCN1 (stereo not drawn) | -10 | 59* | -7 | 22 | . | -8
CCOC(=O)N1CCN(S(=O)(=O)c2ccc3c4c(cccc24)C(=O)N3)CC1 | -8 | 5 | -7 | 5 | 42* | 2
O=C(NCCCn1ccnc1)/C(=C/c1ccccc1)NC(=O)c1ccccc1 | 11 | 5 | 12 | -9 | 7 | 12
O=C(NCc1ccc(F)cc1)[C@H]1[C@H](CO)[C@H]2Cn3c(cccc3=O)[C@@H]1N2CC1CCCC1 | . | 7 | . | . | -1 | -3
O=C(CSc1nc2ccccc2c(=O)n1Cc1ccco1)NCc1ccccc1 | 3 | . | -45 | . | . | -9
C#CNC(=O)C1(CC=C)CCNCC1 | -5 | -8 | -11 | -11 | 2 | 100*
Cc1nc2ccc(S(=O)(=O)Nc3ccccc3C)cc2s1 | 127* | 4 | . | . | 3 | -11
CCOC(=O)n1c(=O)n(Cc2ccccc2)c2ccccc21 | 2 | . | . | . | . | .
C[C@H](CO)N1C[C@H](C)[C@@H](CN(C)C(=O)CC2CC2)Oc2ncc(C#CC3CC3)cc2C1=O | 6[16.7 µM] | -3 | -15[16.7 µM] | . | -3 | 10
CC(C)C[C@@]12C(=O)N(c3ccc(Br)cc3)C(=O)N1[C@H](c1ccc(Br)cc1)[C@@H]1C(=O)N(C(C)(C)C)C(=O)[C@@H]12 | 6 | 2 | 80* | 1 | 19 | 9
C[C@H]1CN([C@@H](C)CO)C(=O)Cc2cc(NC(=O)Nc3ccc(C(F)(F)F)cc3)ccc2O[C@H]1CN(C)Cc1ccc(C(=O)Nc2ccccc2N)cc1 | -16[16.7 µM] | 79* | 29[16.7 µM] | . | 2 | -84
O=C(c1ccco1)N1CCCC(c2nc(-c3ccc(S(=O)(=O)NCc4ccccc4)cc3)no2)C1 (stereo not drawn) | 20 | . | 65* | . | . | -28
CO[C@@H]1CN(C)C(=O)c2ccc(NS(C)(=O)=O)cc2OC[C@H](C)N(Cc2ccccn2)C[C@H]1C | . | -6 | . | . | 8 | .
Cc1noc(C)c1S(=O)(=O)N(C)C[C@H]1Oc2ccc(NC(=O)Nc3ccc(C(F)(F)F)cc3)cc2CC(=O)N([C@H](C)CO)C[C@H]1C | -1[16.7 µM] | -4 | -1[16.7 µM] | 7 | 3 | -60
